In ChEMBL document CHEMBL1961873, “Compounds: GSK PKIS; Assays: Nanosyn kinase panel” (2012) one finds inhibition data, which are given here for 31 molecules.

Values joined by “and” are separate entries in the source; they are usually repeats but may differ in a detail not shown here. Equal values may be shown once.

The first experiment deals with T1, Serine/threonine-protein kinase BRSK2 (Homo sapiens) (UniProt Q8IWQ3).
T1 sequence (whole entry): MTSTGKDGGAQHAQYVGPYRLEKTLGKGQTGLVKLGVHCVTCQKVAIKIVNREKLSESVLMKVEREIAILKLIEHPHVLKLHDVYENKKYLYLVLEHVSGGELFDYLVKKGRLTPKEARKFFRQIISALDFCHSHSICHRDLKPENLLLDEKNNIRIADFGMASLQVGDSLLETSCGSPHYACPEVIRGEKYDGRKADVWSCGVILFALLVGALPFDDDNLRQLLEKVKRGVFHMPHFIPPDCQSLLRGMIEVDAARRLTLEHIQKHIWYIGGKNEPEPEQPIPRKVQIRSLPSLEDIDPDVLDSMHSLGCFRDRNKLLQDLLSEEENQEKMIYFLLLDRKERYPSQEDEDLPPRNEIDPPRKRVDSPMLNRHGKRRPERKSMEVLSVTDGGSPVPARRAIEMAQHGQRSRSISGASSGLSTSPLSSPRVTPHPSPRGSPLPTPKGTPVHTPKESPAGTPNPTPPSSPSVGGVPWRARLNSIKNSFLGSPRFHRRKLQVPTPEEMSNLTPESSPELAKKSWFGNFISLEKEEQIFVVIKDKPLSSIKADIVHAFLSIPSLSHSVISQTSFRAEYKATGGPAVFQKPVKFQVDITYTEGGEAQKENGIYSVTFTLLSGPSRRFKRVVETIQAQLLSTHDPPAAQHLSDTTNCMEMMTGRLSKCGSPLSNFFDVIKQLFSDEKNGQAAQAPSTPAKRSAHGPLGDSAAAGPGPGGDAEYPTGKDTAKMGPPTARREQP
The following applies: at 0.1 µM.
In the case of `COc1cccc(-n2ncc3c(N/N=C/c4ccc(C(=O)NCCN(C)C)cc4)ncnc32)c1`, the inhibition worked out at 33.3%.

As for `CS(=O)(=O)Nc1ccc(-c2cc(-c3ccccc3)cc(C(N)=O)c2N)cc1`, the inhibition came to 0.92%.

With `CCn1c(-c2nonc2N)nc2cncc(C(=O)NCCNC)c21`, the inhibition is 2.51%.

For the molecule `NS(=O)(=O)c1ccc(N/N=C2\C(=O)Nc3cccc(CCc4ccncc4)c32)cc1`, the inhibition came to 3.33%.

As to `CCOc1ccc2c(-c3ccnc(Nc4cc(OC)cc(C(F)(F)F)c4)n3)cnn2n1`, the inhibition turned out to be 1.89%.

On to `Cc1ccc(-c2cc3c(NC(=O)C4CC4)ncnc3o2)cc1`, for which the inhibition was 2.82%.

As to `COc1cc2c(cc1Nc1nc(Nc3cccc(F)c3C(N)=O)c3cc[nH]c3n1)N(C(=O)CN1CCN(C(C)C)CC1)CC2`, the inhibition is -0.84%.

`Nc1ncnc2occ(-c3ccc(NC(=O)Nc4cc(C(F)(F)F)ccc4F)cc3)c12`: the inhibition was 2.02% and -1.66%.

Regarding `CN1CCN(Cc2ccc(-c3cc4ncnc(Nc5ccc(OCc6cccc(F)c6)c(Cl)c5)c4s3)o2)CC1`, the inhibition was 2.16% and 1.05%.

On to `NC(=O)c1ccc2c(-c3ccnc(NCCCO)n3)c(-c3ccc(F)cc3)nn2c1`, for which the inhibition worked out at 2.27%.

Consider `CN1CCC(n2cnc(-c3ccc(F)cc3)c2-c2ccnc(NCCO)n2)CC1`, for which the inhibition turned out to be 2.24%.

`O=C(O[C@H]1CN[C@H](C#Cc2cc3ncnc(Nc4ccc5c(cnn5Cc5ccccc5)c4)c3s2)C1)N1CCOCC1`: the inhibition stood at 1.3%.

As to `Cc1c2ccc(N(C)c3ccnc(Nc4cccc(S(N)(=O)=O)c4)n3)cc2nn1C`, the inhibition worked out at 1.95%.

As to `CNC(=O)c1cncc(/C=C/c2ccccc2C)c1`, the inhibition was 3.54%.

Take `COc1ccc(Nc2ncc(-c3ccccc3)o2)cc1OC`: the inhibition turned out to be 0.9%.

Turning to `CS(=O)(=O)CCNCc1ccc(-c2ccc3ncnc(Nc4ccc(OCc5ccccc5)cc4)c3c2)o1`, the inhibition was 2.82%.

For the molecule `CCCNc1cccc(-n2ncc3c(N/N=C/c4ccncc4)ncnc32)c1`, the inhibition turned out to be 4.13%.

In the case of `COc1c(C(N)=O)cc(-c2ccc(Cl)cc2)cc1-c1ccc(S(N)(=O)=O)cc1`, the inhibition is -0.02%.

In the case of `COc1cccc(Nc2nccc(-c3cnn4ncccc34)n2)c1`, the inhibition was 0.75%.

In the case of `CN(c1ccc(NC(=O)NCCN2CCOCC2)cc1)c1ccnc(Nc2ccc(CS(C)(=O)=O)cc2)n1`, the inhibition was found to be 2.43%.

Take `COc1ccc(-c2nn3ncccc3c2-c2ccnc(Nc3ccc(F)c(F)c3)n2)cc1`: the inhibition came out at 5.66%.

In the case of `COc1cc(N2CCN(C(C)C)CC2)ccc1Nc1nc(Nc2cccc(F)c2C(=O)O)c2cc[nH]c2n1`, the inhibition was determined as 1.72%.

For the molecule `CC(C)c1ccc(-c2cc(-c3c[nH]nc3-c3ccccn3)ccn2)cc1`, the inhibition worked out at 0.14%.

Turning to `CS(=O)(=O)Nc1ccc(-c2ccc3c(NC(=O)C4CC4)n[nH]c3c2)cc1`, the inhibition was 2.03%.

With `Cn1c(-c2nonc2N)nc2cnccc21`, the inhibition is 3.19%.

Take `CS(=O)(=O)CCNCc1ccoc1-c1ccc2ncnc(Nc3ccc(OCc4ccccc4)cc3)c2c1`: the inhibition was determined as 0.28%.

`O=C(O[C@H]1CN[C@H](C#Cc2cc3ncnc(Nc4ccc5c(ccn5Cc5cc(F)ccc5F)c4)c3s2)C1)N1CCOCC1`: the inhibition is 1.23%.

For `Nc1nccc(-c2c(-c3ccc(F)cc3)ncn2C2CCNCC2)n1`, the inhibition is 1.95% and 0.03%.

On to `COC(=O)Nc1nc2cc(Oc3ccc(NC(=O)Nc4ccccc4)cc3)ccc2[nH]1`, for which the inhibition came to 0.79%.

For the molecule `CNC(=O)c1ncccc1Nc1nc(Nc2cc3c(cc2OC)CCCN3C(=O)CN(C)C)nc2[nH]ccc12`, the inhibition amounted to 3.37%.

In the case of `O=C(Nc1n[nH]c2nnc(-c3cccnc3)cc12)C1CC1`, the inhibition stood at 0.35%.

A further experiment addresses T1, Serine/threonine-protein kinase BRSK2 (Homo sapiens). Particulars: at 1 µM.
As for `COc1cccc(-n2ncc3c(N/N=C/c4ccc(C(=O)NCCN(C)C)cc4)ncnc32)c1`, the inhibition stood at 72%.

As to `CS(=O)(=O)Nc1ccc(-c2cc(-c3ccccc3)cc(C(N)=O)c2N)cc1`, the inhibition was 2.21%.

Take `CCn1c(-c2nonc2N)nc2cncc(C(=O)NCCNC)c21`: the inhibition is 9.29%.

In the case of `NS(=O)(=O)c1ccc(N/N=C2\C(=O)Nc3cccc(CCc4ccncc4)c32)cc1`, the inhibition came to 15.8%.

Turning to `CCOc1ccc2c(-c3ccnc(Nc4cc(OC)cc(C(F)(F)F)c4)n3)cnn2n1`, the inhibition amounted to 6.6%.

For `Cc1ccc(-c2cc3c(NC(=O)C4CC4)ncnc3o2)cc1`, the inhibition was determined as 4.69%.

Take `COc1cc2c(cc1Nc1nc(Nc3cccc(F)c3C(N)=O)c3cc[nH]c3n1)N(C(=O)CN1CCN(C(C)C)CC1)CC2`: the inhibition is -0.2%.

`Nc1ncnc2occ(-c3ccc(NC(=O)Nc4cc(C(F)(F)F)ccc4F)cc3)c12`: the inhibition is 6.92% and 0.75%.

Take `CN1CCN(Cc2ccc(-c3cc4ncnc(Nc5ccc(OCc6cccc(F)c6)c(Cl)c5)c4s3)o2)CC1`: the inhibition was 4.75% and 4.26%.

`NC(=O)c1ccc2c(-c3ccnc(NCCCO)n3)c(-c3ccc(F)cc3)nn2c1`: the inhibition was determined as 3.75%.

With `CN1CCC(n2cnc(-c3ccc(F)cc3)c2-c2ccnc(NCCO)n2)CC1`, the inhibition amounted to 6.29%.

`O=C(O[C@H]1CN[C@H](C#Cc2cc3ncnc(Nc4ccc5c(cnn5Cc5ccccc5)c4)c3s2)C1)N1CCOCC1`: the inhibition was found to be 3.58%.

For the molecule `Cc1c2ccc(N(C)c3ccnc(Nc4cccc(S(N)(=O)=O)c4)n3)cc2nn1C`, the inhibition is 2.47%.

For the molecule `CNC(=O)c1cncc(/C=C/c2ccccc2C)c1`, the inhibition amounted to 17.4%.

On to `COc1ccc(Nc2ncc(-c3ccccc3)o2)cc1OC`, for which the inhibition was determined as 12.8%.

For `CS(=O)(=O)CCNCc1ccc(-c2ccc3ncnc(Nc4ccc(OCc5ccccc5)cc4)c3c2)o1`, the inhibition was determined as 4.33%.

Regarding `CCCNc1cccc(-n2ncc3c(N/N=C/c4ccncc4)ncnc32)c1`, the inhibition turned out to be 29%.

Regarding `COc1c(C(N)=O)cc(-c2ccc(Cl)cc2)cc1-c1ccc(S(N)(=O)=O)cc1`, the inhibition was 1.59%.

Take `COc1cccc(Nc2nccc(-c3cnn4ncccc34)n2)c1`: the inhibition worked out at 10.4%.

With `CN(c1ccc(NC(=O)NCCN2CCOCC2)cc1)c1ccnc(Nc2ccc(CS(C)(=O)=O)cc2)n1`, the inhibition came to 5.48%.

Turning to `COc1ccc(-c2nn3ncccc3c2-c2ccnc(Nc3ccc(F)c(F)c3)n2)cc1`, the inhibition came to 7.14%.

With `COc1cc(N2CCN(C(C)C)CC2)ccc1Nc1nc(Nc2cccc(F)c2C(=O)O)c2cc[nH]c2n1`, the inhibition came to 3.39%.

Turning to `CC(C)c1ccc(-c2cc(-c3c[nH]nc3-c3ccccn3)ccn2)cc1`, the inhibition turned out to be 0.33%.

As for `CS(=O)(=O)Nc1ccc(-c2ccc3c(NC(=O)C4CC4)n[nH]c3c2)cc1`, the inhibition was 4.96%.

Regarding `Cn1c(-c2nonc2N)nc2cnccc21`, the inhibition stood at 6.4%.

With `CS(=O)(=O)CCNCc1ccoc1-c1ccc2ncnc(Nc3ccc(OCc4ccccc4)cc3)c2c1`, the inhibition came to 1.27%.

With `O=C(O[C@H]1CN[C@H](C#Cc2cc3ncnc(Nc4ccc5c(ccn5Cc5cc(F)ccc5F)c4)c3s2)C1)N1CCOCC1`, the inhibition is 0.73%.

On to `Nc1nccc(-c2c(-c3ccc(F)cc3)ncn2C2CCNCC2)n1`, for which the inhibition was 7.44% and 0.24%.

As to `COC(=O)Nc1nc2cc(Oc3ccc(NC(=O)Nc4ccccc4)cc3)ccc2[nH]1`, the inhibition worked out at 2.06%.

With `CNC(=O)c1ncccc1Nc1nc(Nc2cc3c(cc2OC)CCCN3C(=O)CN(C)C)nc2[nH]ccc12`, the inhibition was found to be 4.64%.

In the case of `O=C(Nc1n[nH]c2nnc(-c3cccnc3)cc12)C1CC1`, the inhibition amounted to 1.6%.

In general, inhibition refers to the relative decrease from the control value, in per cent.
